PubChem BioAssay AID720597 (Broad Institute, 2013)
Entries with a potency or affinity are not part of this list. Calls of active or inactive are those of the source.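 The calls were made as follows: active = fitted half-maximal dose no more than twice the top valid tested dose, for compounds that lower signal; inconclusive = fit invalid, or curve flat with activity between -70 and -30; inactive = potency past limit, curve flat within ±30, or signal increasing.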

Each molecule was assayed against NAD-dependent protein deacylase sirtuin-5, mitochondrial (Homo sapiens) (UniProt Q9NXA8) (assay: SIRT5 deacylase inhibitors, dose response, biochemical, fluorescence imaging, cherry-pick, set 6 (AID 720597;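 also: lower AMC signal can also come from blocking the trypsin step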)). Conditions: Purified SirT5, succinyl-peptide-AMC/trypsin fluorescence; series mostly up to 15 µM.
NAD-dependent protein deacylase sirtuin-5, mitochondrial (Homo sapiens), sequence (Q9NXA8 whole entry, looked up): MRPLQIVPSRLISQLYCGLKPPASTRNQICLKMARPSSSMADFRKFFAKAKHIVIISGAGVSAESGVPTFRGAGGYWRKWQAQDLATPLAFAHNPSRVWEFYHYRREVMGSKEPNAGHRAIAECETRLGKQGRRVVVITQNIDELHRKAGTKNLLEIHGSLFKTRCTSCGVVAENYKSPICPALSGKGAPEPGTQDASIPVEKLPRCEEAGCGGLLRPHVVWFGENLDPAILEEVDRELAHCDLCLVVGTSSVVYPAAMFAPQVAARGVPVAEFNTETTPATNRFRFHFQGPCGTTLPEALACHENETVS

outcome, inactive:
C[C@@H]1CN([C@H](C)CO)C(=O)Cc2cc(NS(=O)(=O)c3ccc(Cl)cc3)ccc2O[C@H]1CN(C)Cc1ccc(Oc2ccccc2)cc1
COc1cccc(CN2[C@@H](CO)[C@H](c3ccccc3)C23CN(C(=O)C2CCCC2)C3)c1
C[C@H]1CN([C@@H](C)CO)C(=O)c2ccccc2-c2ccccc2CO[C@H]1CN(C)Cc1ccc(F)cc1
Cc1cc(C(=O)Nc2cccc3c2O[C@@H](CN(C)Cc2ccc(Oc4ccccc4)cc2)[C@H](C)CN([C@H](C)CO)C3=O)n(C)n1
COc1ccc(S(=O)(=O)N(C)C[C@H]2OCCCC[C@H](C)Oc3ccc(NS(=O)(=O)c4ccc(C)cc4)cc3C(=O)N([C@@H](C)CO)C[C@@H]2C)cc1
Cc1ccc(S(=O)(=O)N(C)C[C@@H]2OCCCC[C@H](C)Oc3ccc(NS(=O)(=O)c4ccc(F)cc4)cc3C(=O)N([C@@H](C)CO)C[C@H]2C)cc1
C[C@@H]1CN([C@@H](C)CO)C(=O)c2cc(C#CCN(C)C)cnc2O[C@@H]1CN(C)Cc1ccncc1
C[C@H]1CN([C@@H](C)CO)C(=O)Cc2cc(NS(=O)(=O)c3ccc(Cl)cc3)ccc2O[C@@H]1CN(C)Cc1ccc(Oc2ccccc2)cc1
C[C@@H]1CN([C@@H](C)CO)S(=O)(=O)c2ccc(C#C[C@@H](C)O)cc2O[C@H]1CN(C)Cc1ccc(-c2ccccc2)cc1
O=C(NCC[C@H]1CC[C@@H](NS(=O)(=O)c2cccc(F)c2)[C@@H](CO)O1)C1CCOCC1
CC(C)C#Cc1cnc2c(c1)C(=O)N([C@@H](C)CO)C[C@@H](C)[C@H](CN(C)C(=O)CN1CCOCC1)O2
C[C@@H]1CN([C@H](C)CO)C(=O)c2cc(NC(=O)c3ccncc3)ccc2O[C@@H]1CN(C)C(=O)Nc1ccc2c(c1)OCO2
COc1ccc(C#Cc2ccc([C@@H]3[C@@H](CO)N4C(=O)CN(C(=O)c5cccnc5)C[C@@H]34)cc2)cc1
Cc1ccc(S(=O)(=O)Nc2ccc3c(c2)C(=O)N([C@H](C)CO)C[C@H](C)[C@@H](CN(C)Cc2ccc(C(F)(F)F)cc2)OCCCC[C@H](C)O3)cc1
COc1ccccc1S(=O)(=O)N(C)C[C@H]1Oc2cc(C#CCC(C)C)ccc2S(=O)(=O)N([C@H](C)CO)C[C@@H]1C
CNC[C@H]1Oc2ccc(NC(=O)Nc3ccc(F)cc3)cc2CC(=O)N([C@H](C)CO)C[C@H]1C
COc1ccc(S(=O)(=O)Nc2ccc3c(c2)C(=O)N([C@H](C)CO)C[C@H](C)[C@H](CN(C)S(=O)(=O)c2cccs2)OCCCC[C@H](C)O3)cc1
C[C@@H]1CN([C@H](C)CO)C(=O)Cc2cc(NS(=O)(=O)c3ccc(F)cc3)ccc2O[C@@H]1CN(C)Cc1ccc(C(F)(F)F)cc1
O=S(=O)(c1ccc(F)cc1)N1CCCCN2[C@@H](CO)[C@@H](c3ccc(C#CC4CCCC4)cc3)[C@@H]2C1
CNC[C@H]1Oc2c(NC(=O)c3ccc(-c4nccs4)cc3)cccc2C(=O)N([C@H](C)CO)C[C@H]1C
C[C@H](CO)N1C[C@H](C)[C@H](CN(C)S(=O)(=O)c2ccccc2F)Oc2cc(C#Cc3cccc(F)c3)ccc2S1(=O)=O
C[C@H]1CCCCO[C@H](CN(C)Cc2ccc(C(F)(F)F)cc2)[C@@H](C)CN([C@@H](C)CO)C(=O)c2cc(NS(=O)(=O)c3ccc(Cl)cc3)ccc2O1
COc1ccc(S(=O)(=O)N(C)C[C@@H]2OCCCC[C@H](C)Oc3ccc(NS(=O)(=O)c4ccc(F)cc4)cc3C(=O)N([C@@H](C)CO)C[C@@H]2C)cc1
C[C@H]1CN([C@@H](C)CO)C(=O)c2cc(NC(=O)Cc3ccccc3)ccc2O[C@@H]1CN(C)Cc1ccc(Oc2ccccc2)cc1
CC(=O)N(Cc1cccc(F)c1)C[C@H]1[C@@H](c2ccccc2)[C@@H](CO)N1C(C)=O
COCC(=O)Nc1ccc2c(c1)C(=O)N(C)C[C@@H](OC)[C@H](C)CN(Cc1ccccn1)[C@H](C)CO2
C[C@H](CO)N1C[C@H](C)[C@@H](CN(C)Cc2ccc(Oc3ccccc3)cc2)Oc2ccc(NS(=O)(=O)c3ccc(Cl)cc3)cc2CC1=O
C[C@@H]1CN([C@@H](C)CO)C(=O)c2cccc(NC(=O)CCCCCC(=O)Nc3ccccc3N)c2O[C@H]1CN(C)Cc1ccc(-c2ccccc2)cc1
